Assay outcomes: PubChem, several laboratories
Mcl-1 Bim block: inhibitors of Bim peptide binding to Mcl-1, primary screen, biochemical, bead-based flow cytometry, multiplex; Induced myeloid leukemia cell differentiation protein Mcl-1 (Homo sapiens), Q07820; Bim peptide-Mcl-1 binding; inhibition, % at 10 µM; actives 0.1% (n = 190,000); in the data active means inhibition above about 40%
Target sequence (Q07820 whole entry, looked up): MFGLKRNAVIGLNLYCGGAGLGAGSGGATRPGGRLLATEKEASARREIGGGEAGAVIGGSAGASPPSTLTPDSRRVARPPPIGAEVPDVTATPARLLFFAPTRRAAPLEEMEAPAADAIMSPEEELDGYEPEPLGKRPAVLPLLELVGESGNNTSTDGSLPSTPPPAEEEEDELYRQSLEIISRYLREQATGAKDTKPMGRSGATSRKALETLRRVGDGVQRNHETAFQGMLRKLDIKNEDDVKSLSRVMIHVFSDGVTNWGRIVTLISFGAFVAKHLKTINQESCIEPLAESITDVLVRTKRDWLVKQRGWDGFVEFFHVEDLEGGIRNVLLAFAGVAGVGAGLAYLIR
Mcl1-Bid inh: Mcl-1/Bid binding inhibitors, primary screen, biochemical, TR-FRET, 1536-well; Induced myeloid leukemia cell differentiation protein Mcl-1 (Homo sapiens), Q07820; TR-FRET Mcl-1/Bid-Dy647 peptide binding; inhibition, % at 21.7 µM; actives 0.97% (n = 220,000); AID 1021, 2008;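 active means compounds that cut the binding signal by more than half at the single screening dose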;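 further: His-tagged Mcl-1 with europium anti-His antibody binding Bid BH3 peptide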
MCL1 BIM primary: inhibitors of MCL1 binding to BIM-BH3, primary screen, biochemical, fluorescence polarization; Induced myeloid leukemia cell differentiation protein Mcl-1 (Homo sapiens), Q07820; GST-MCL1 / FITC-Bim-BH3 fluorescence polarization; inhibition, % at 10.9 µM; actives 0.68% (n = 320,000);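 active means inhibition above the mean inhibition of all tested compounds plus 3 SD, set per campaign, cut at about 40% in these data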;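 further: higher means more loss of mP so more displacement of Bim peptide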
Mcl1 Noxa PPI: Mcl-1/Noxa binding inhibitors, primary screen, biochemical, TR-FRET, 1536-well | Induced myeloid leukemia cell differentiation protein Mcl-1 (Homo sapiens), Q07820 | TR-FRET Mcl-1/Noxa peptide binding, 2 h | inhibition, % at 21.7 µM | actives 1.5% (n = 220,000) | AID 1022, 2008;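 active means compounds that cut the protein-peptide binding signal by more than 50% relative to plate controls in a single-dose test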;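 further: His-tagged Mcl-1 with rhodamine Noxa BH3 peptide and terbium anti-His antibody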
TNF death inh: inhibitors of TNF-alpha triggered necroptosis, primary screen, cell-based, Jurkat FADD-/-, single concentration | Jurkat FADD-/- TNF necroptosis rescue, ATP luminescence, 24 h; 0 = TNF only, 100 = no-TNF cells | activation (protection from cell death), % at 10 µM | actives 0.068% (n = 220,000) | AID 463075, 2010;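 active means activation, meaning protection from cell death, of at least 50% relative to plate controls; inactive means activation below 50%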;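 further: necroptosis triggered by 40 ng/mL TNF-alpha added together with compound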
zVAD death inh: inhibitors of zVAD-triggered necroptosis, primary screen, L929 cells; actives 0.38% (n = 220,000); viability rescue, % at 10 µM; L929 zVAD necroptosis rescue, ATP luminescence, 24 h; with zVAD 60 µM;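 active means activation, scaled between plate controls, above about 75%, limit read from the data; inactive means activation under that limit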
Large screens that a line does not name were inactive. In the library only some 2.4% were active in any assay of this set; here they are far more common.

CC(OC(=O)Cc1c(F)cccc1Cl)C(=O)NC1CCCCC1C (stereo not drawn)	none (no result: Mcl-1 Bim block, Mcl1-Bid inh, Mcl1 Noxa PPI, TNF death inh, zVAD death inh)
COc1ccc(-c2ccc3c(n2)sc2c(=O)[nH]c(=O)[nH]c23)cc1OC	Mcl1 Noxa PPI 84.2 (no result: MCL1 BIM primary)
COCCNC(=O)CN(c1ccc(F)cc1)S(=O)(=O)c1ccc2c(c1)OCCO2	none (no result: Mcl-1 Bim block, Mcl1-Bid inh, Mcl1 Noxa PPI, TNF death inh, zVAD death inh)
CCS(=O)(=O)NCc1ccc2c(c1)cc(C)n2C	Mcl1-Bid inh 69.8
O=C(O)CC12CC3CC(C1)CC(n1ncc(NCc4ccccc4Cl)c(Cl)c1=O)(C3)C2	Mcl1-Bid inh 57 (no result: Mcl-1 Bim block)
CCOC(=O)C1C(c2ccc(O)c(OC)c2)NC(=O)NC1(O)C(F)(F)F (stereo not drawn)	none (no result: Mcl-1 Bim block, Mcl1-Bid inh, Mcl1 Noxa PPI, TNF death inh, zVAD death inh)
Cc1nc(COc2ccccc2Cl)sc1-c1ccnc(N)n1	Mcl1-Bid inh 54.7 (no result: Mcl-1 Bim block)
O=C(O)[C@@H](c1ccccc1)N1Cc2ccccc2C1=O	Mcl1-Bid inh 98
O=C(CSc1ncnc2scc(-c3ccccc3)c12)N1CCN(Cc2ccc3c(c2)OCO3)CC1	Mcl1 Noxa PPI 60.9
Cc1ccc(NC(=O)/C(=C\c2ccc([N+](=O)[O-])cc2)NC(=O)c2ccccc2)cc1	none
Cc1nn(-c2ccccc2)c(C)c1NC(=O)COC(=O)Cc1cccc(C(F)(F)F)c1	none (no result: Mcl-1 Bim block, Mcl1-Bid inh, Mcl1 Noxa PPI, TNF death inh, zVAD death inh)
COc1ccc(/C=C2\C(=O)NC(=S)N2C(=O)c2ccc(F)cc2)cc1	Mcl1-Bid inh 81, Mcl1 Noxa PPI 64
Cc1ccccc1C(=O)Nc1ccnn1C1CCN(C2CCSCC2)CC1	none (no result: Mcl-1 Bim block, Mcl1-Bid inh, Mcl1 Noxa PPI, TNF death inh, zVAD death inh)
Oc1cc(-n2cccn2)c(O)cc1-n1cccn1	Mcl1 Noxa PPI 69.8 (no result: Mcl-1 Bim block)
COc1ccc(O)c(C(=O)c2cc(SCC(=O)O)c3nc4sc5c(c4c(=O)n3c2)CCCC5)c1	Mcl1 Noxa PPI 108 (no result: Mcl-1 Bim block)
CCOc1cc(/C=C2/NC(=O)N(CC(=O)Nc3cccc(C)c3)C2=O)ccc1OCC(N)=O	Mcl1 Noxa PPI 59.3
COc1ccc(Nc2nc(-c3ccccc3)c3ccccc3n2)cc1	none
CC(C)NC(=O)CSc1ccccc1C(=O)NNC(=O)Cn1ccc(C(F)(F)F)n1	none (no result: Mcl-1 Bim block, Mcl1-Bid inh, Mcl1 Noxa PPI, TNF death inh, zVAD death inh)
O=C1Nc2ccccc2/C1=N\N=C\c1ccc(O)c(O)c1	Mcl1 Noxa PPI 65.4 (no result: Mcl-1 Bim block)
Cc1ccc(C2C(C(=O)c3ccco3)=C(O)C(=O)N2c2nnc(C)s2)cc1 (stereo not drawn)	none
Cc1ccc2nc(N3C(=O)C(O)=C(C(=O)c4ccc(C)o4)C3c3ccco3)sc2c1 (stereo not drawn)	none (no result: Mcl-1 Bim block, Mcl1-Bid inh, Mcl1 Noxa PPI, TNF death inh, zVAD death inh)
CCn1c(SC(C)C(=O)NC2CCCC2)nc2cc(S(N)(=O)=O)ccc21 (stereo not drawn)	none (no result: Mcl-1 Bim block, Mcl1-Bid inh, Mcl1 Noxa PPI, TNF death inh, zVAD death inh)
Cc1nc(SCC(=O)Nc2cc(Cl)ccc2[N+](=O)[O-])nc(C)c1C	Mcl1-Bid inh 95
O=C(c1ccco1)N1CCN(Cc2cccnc2)CC1	Mcl1-Bid inh 51
O=[N+]([O-])c1cc(Br)c(O)c(C=Nc2ccc(N3CCOCC3)cc2)c1	none
COc1cc(OC)c(-c2nn3c(-c4ccco4)nnc3s2)cc1OC	Mcl1 Noxa PPI 64 (no result: MCL1 BIM primary)
CCOC(=O)CCNC(C)C1COc2ccccc2O1 (stereo not drawn)	Mcl1-Bid inh 56.1
CCOC(=O)c1c(NC(=O)CSc2nnc(C)s2)sc2c1CCN(C)C2	Mcl1 Noxa PPI 68.4
Clc1ccc(SCCn2ccnc2)cc1	Mcl1-Bid inh 67.5
COCCC(=O)N1CCC(n2nccc2NC(=O)CCc2ccccc2)CC1	none (no result: Mcl-1 Bim block, Mcl1-Bid inh, Mcl1 Noxa PPI, TNF death inh, zVAD death inh)
c1ccc(-c2nnc(-c3ccco3)o2)cc1	none
COc1ccc([N+](=O)[O-])cc1NC(=O)CSc1ncccn1	none
CCN(C(=O)CCNC(=O)Cn1cnc2ccccc2c1=O)c1ccccc1F	none (no result: Mcl-1 Bim block, Mcl1-Bid inh, Mcl1 Noxa PPI, TNF death inh, zVAD death inh)
O=C(CSc1c2c(nc3ccccc13)CCCC2)NCc1ccco1	none
O=C1C(=O)N(CCCO)C(c2ccc(Br)cc2)/C1=C(\O)c1ccc(Br)cc1 (stereo not drawn)	none (no result: Mcl-1 Bim block, Mcl1-Bid inh, Mcl1 Noxa PPI, TNF death inh, zVAD death inh)
Cc1ccc(-c2cc(C(=O)N3CCN(c4ncccn4)CC3)c3cc(Br)ccc3n2)o1	Mcl1 Noxa PPI 79.0
CC(C)C(C(=O)Nc1ccc2c(c1)OCO2)N1C(=O)c2ccccc2C1=O (stereo not drawn)	none
O=C(COc1cccc2cccnc12)N/N=C/c1ccccc1O	none (no result: Mcl-1 Bim block)
O=C(O)c1ccc2c(=O)n3c(nc2c1)/C(=C/c1ccccc1Br)CC3	none (no result: Mcl-1 Bim block, Mcl1-Bid inh, Mcl1 Noxa PPI, TNF death inh, zVAD death inh)
COc1ccccc1N1CSC2=C(C#N)C(c3ccc(SC)cc3)CC(=O)N2C1 (stereo not drawn)	Mcl1 Noxa PPI 83.0
NC(=O)c1ccc2c(=O)c(O)c(-c3cc(Cl)c(N)c(Cl)c3)[nH]c2c1	none (no result: Mcl-1 Bim block, Mcl1-Bid inh, Mcl1 Noxa PPI, TNF death inh, zVAD death inh)
Cc1ccc(OCC(=O)NNc2c3ccccc3nc3ccccc23)cc1	Mcl1-Bid inh 62.2, Mcl1 Noxa PPI 50.6
OC(COCc1ccc2c(c1)OCO2)CN1CCN(Cc2ccccc2)CC1 (stereo not drawn)	Mcl1-Bid inh 52.5
COCCOC(=O)c1[nH]c2c(c1C)C(=O)CC(c1ccco1)C2 (stereo not drawn)	Mcl1 Noxa PPI 52
CCCCn1c(SCC(=O)NCCOC)nc2ccc(N3CCOCC3)cc2c1=O	Mcl1 Noxa PPI 88.8
Cc1onc(-c2ccccc2)c1CNC(=O)Nc1ccccc1	none (no result: Mcl-1 Bim block)
O=C(Sc1cccc2cccnc12)c1ccc(F)cc1	none (no result: MCL1 BIM primary)
O=C(Cc1ccccc1)Nc1scc(-c2ccccc2)c1C(=O)N1CCOCC1	Mcl1-Bid inh 86
COc1cc2c(-c3ccc(O)cc3)nc3c(c(C)nn3-c3ccccc3)c2cc1OC	Mcl1-Bid inh 60.7, Mcl1 Noxa PPI 79.8
CC(=O)Nc1sc(N/N=C\c2ccccc2Cl)nc1-c1cccs1	Mcl1 Noxa PPI 61.1
COc1ccc([N+](=O)[O-])cc1NC(=O)CSc1nccc(C)n1	Mcl1 Noxa PPI 57
Oc1ccc(-c2nnc(Nc3cccc(O)c3)c3ccccc23)cc1	Mcl1 Noxa PPI 60.5 (no result: Mcl-1 Bim block)
O=C(Nc1ccccc1)c1sc(N2CCOCC2)nc1-c1ccccc1	none
CC1(C)CC(=O)C(C=NCCN2CCN(CCc3ccccc3)CC2)=C(O)C1	Mcl-1 Bim block 51
Cc1cccc(N2CCN(C(=O)C3CCN(S(=O)(=O)N4CCOCC4)CC3)CC2C)c1 (stereo not drawn)	none
COc1ccccc1C(=O)Nc1ccnn1C1CCN(C(C)CSC)CC1 (stereo not drawn)	MCL1 BIM primary 45 (no result: Mcl-1 Bim block, Mcl1-Bid inh, Mcl1 Noxa PPI, TNF death inh, zVAD death inh)
Cc1nc2ccc(C(=O)O)cc2c2c1CC(C)S2 (stereo not drawn)	Mcl1 Noxa PPI 51.0
O=C(CCCN1C(=O)c2cccc3cccc(c23)C1=O)N1CCN(c2ccccc2O)CC1	Mcl1 Noxa PPI 55
